# Only some compounds are listed: those with a hit (about 4.1% of all), similar ones and a draw of the others.
# Beta apoptosis = blocks beta cell apoptosis | INS-1E cytokine-induced death, ATP luminescence, 48 h; percent of positive-control rescue, neutral wells zero | protection from apoptosis, % (test concentration not listed) | 0.8% of 300,000 active | AID 435005;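 active = Every replicate reaches about 75%, or at least half do and their mean reaches it too, limit read from the data; inconclusive = At least half of replicates reach the limit but their mean does not; inactive = Under half of replicates reach the limit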;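 note: 0% = cytokine-treated negative control wells and 100% = positive control rescue; higher means more ATP so stronger rescue from cytokine killing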
# CSC inhib = cancer stem cell inhibition. cancer stem cell-like cells viability, luminescence. inhibition, % at 7.5 µM. 1.1% of 300,000 active; in the data active = inhibition above about 75%; inconclusive = no clear call, values can overlap the other calls; tested in HMLE shEcad cells
# Mdm2 MdmX PPI = disrupts the human Mdm2-MdmX interaction; O15151+Q00987; SaOS-2 split-luciferase Mdm2/MdmX complementation, luminescence; inhibition, % at 8 µM; 3% of 330,000 active; AID 485346;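 active = inhibition of at least 50% at 8 µM in the primary screen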
# Target sequence (O15151 whole entry, looked up): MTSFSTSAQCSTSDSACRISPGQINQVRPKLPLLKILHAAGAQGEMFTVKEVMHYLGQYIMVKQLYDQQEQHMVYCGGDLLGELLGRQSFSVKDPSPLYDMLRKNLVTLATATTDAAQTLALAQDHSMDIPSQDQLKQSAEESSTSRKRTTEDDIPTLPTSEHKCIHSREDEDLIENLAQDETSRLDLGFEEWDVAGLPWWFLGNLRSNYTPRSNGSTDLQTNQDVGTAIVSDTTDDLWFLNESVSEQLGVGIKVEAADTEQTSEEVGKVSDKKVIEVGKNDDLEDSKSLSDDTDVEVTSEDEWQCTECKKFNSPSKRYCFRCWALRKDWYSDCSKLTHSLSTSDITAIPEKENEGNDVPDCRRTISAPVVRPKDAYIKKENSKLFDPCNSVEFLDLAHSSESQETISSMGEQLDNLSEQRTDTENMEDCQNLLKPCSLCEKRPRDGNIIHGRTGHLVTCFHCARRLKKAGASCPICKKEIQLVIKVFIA
# Target sequence (Q00987 whole entry, looked up): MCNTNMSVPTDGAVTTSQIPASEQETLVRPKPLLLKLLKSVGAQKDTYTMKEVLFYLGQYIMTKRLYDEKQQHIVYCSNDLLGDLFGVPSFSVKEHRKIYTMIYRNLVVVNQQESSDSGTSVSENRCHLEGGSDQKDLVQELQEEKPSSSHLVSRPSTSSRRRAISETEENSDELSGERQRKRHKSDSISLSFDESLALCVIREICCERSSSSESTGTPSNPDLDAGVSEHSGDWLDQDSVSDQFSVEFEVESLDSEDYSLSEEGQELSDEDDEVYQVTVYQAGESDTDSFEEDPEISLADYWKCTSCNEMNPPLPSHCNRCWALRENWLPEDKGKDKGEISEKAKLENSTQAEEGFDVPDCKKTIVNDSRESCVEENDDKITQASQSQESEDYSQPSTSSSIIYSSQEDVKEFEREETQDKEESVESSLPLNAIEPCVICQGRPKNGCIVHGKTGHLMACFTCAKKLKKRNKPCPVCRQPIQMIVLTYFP
# aSyn 5UTR inh = MLPCN primary screen, SNCA 5' untranslated region. alpha-synuclein 5'UTR reporter, inhibitor activity. inhibition, % (tested at 7.5 µM). 0.82% of 300,000 active. AID 1813; in the data active = inhibition above about 60%; inconclusive = no clear call, values can overlap the other calls;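 note: H4 neuroglioblastoma cells stably carrying SNCA 5'UTR luciferase fusion; 0% = DMSO wells and 100% = positive control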
# Bfl-1 A1 inh = inhibitors of the anti-apoptotic protein A1, read as caspase activation. MEF A1-2A-BIM cells, Caspase-Glo 3/7 luminescence, 3 h; percent of clofoctol response, vehicle zero. caspase activation, % (test concentration not listed). 0.066% of 330,000 active. AID 2462;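 active = over half of replicate activation scores above 10%, or exactly half above 10 with the replicate mean above 10; inconclusive = replicate mean below 10 yet half the replicates above 10; inactive = over half of replicates below 10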
# Mdm2-MdmX conf = confirmation of human Mdm2/MdmX interaction inhibitors | shares compounds with Mdm2 MdmX PPI | Mdm2-MdmX binding, luminescent assay | inhibition, % at 8 µM | 55% of 10,000 active | AID 489028; in the data active = inhibition above about 40%
# Full FLuc ctr = full-length luciferase inhibition in Mdm2/MdmX counter-screen; shares compounds with Mdm2 MdmX PPI; SaOS-2 full-length luciferase counterscreen, luminescence; inhibition, % at 8 µM; 77% of 6,200 active;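 active = mean inhibition at 8 µM reaching about 37%, which flags the compound as non-specific, limit read from the data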;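 note: p53-null SaOS-2 cells with luciferase driven by a doxycycline-inducible promoter; compound on cells about two nights before reading with doxycycline added after day one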
# * marks the source's active call; other numbers are inactive results; ? = inconclusive; / = not tested or not shown.
SMILES,Beta apoptosis,CSC inhib,Mdm2 MdmX PPI,aSyn 5UTR inh,Bfl-1 A1 inh,Mdm2-MdmX conf,Full FLuc ctr
O/N=C/c1ccc2cccc(OCc3ccccc3)c2n1,-3.1,0.7,16.0,19.9,0.1,/,/
COc1ccc2c(c1)OC[C@H]1[C@H]2N2C(=O)c3cc(C)ccc3NC(=O)[C@@]2(C)[C@H]1c1ccccc1,0.7,12.5,28.6,/,0.9,/,/
O=C(Oc1cccc(/C=N/Nc2nc(Nc3ccccc3)nc(N3CCOCC3)n2)c1)c1ccco1,10.8,36.9,58.3*,-22.2,3.5,48.5*,118.2*
C[C@H]1O[C@@H](O[C@H]2[C@@H](O)C[C@H](O[C@H]3[C@@H](O)C[C@H](O[C@H]4CC[C@@]5(C)[C@H](CC[C@@H]6[C@@H]5C[C@@H](O)[C@]5(C)[C@@H](C7=CC(=O)OC7)CC[C@]65O)C4)O[C@@H]3C)O[C@@H]2C)C[C@H](O)[C@@H]1O,5.5,99.9*,82.0*,112.5*,0.2,74.9*,14.8
O=C(N/N=C/c1cccnc1)c1cc(-c2ccc(Br)cc2)nc2ccccc12,8.8,3.2,51.6*,/,0.1,55.9*,57.7*
Cn1nc(-c2ccc(N3CCOCC3)c(NS(=O)(=O)c3ccccc3)c2)c2ccccc2c1=O,8.3,-6.1,64.5*,7.2,0.0,31.3,/
COc1ccc(C2=Nn3c(nnc3-c3ccccc3OC)SC2)cc1OCC1CC1,32.4,/,73.6*,/,0.2,65.6*,85.7*
Cc1ccc2nc(N=C(N)N)nc(C)c2c1,/,7.9,51.2*,13.8,0.0,44.0*,101.7*
COc1cc2cc(CN(CCc3cccc(C)c3)C(=S)NCCCN(C)C)c(=O)[nH]c2cc1OC,-9.7,5.9,51.9*,0.3,0.7,25.9,/
O=C(CN1C(=O)NC2(CCCC2)C1=O)OCC(=O)c1cccc(Cl)c1,/,/,6.7,/,/,/,/
CC1=CC(=C(C#N)c2nc3ccccc3s2)C=C(C)N1c1ccc(F)cc1,6.4,37.0,-15.7,-22.2,-0.5,/,/
O=C1NN(c2ccc(Br)cc2)C(=O)/C1=C\c1ccc(O)cc1O,-3.0,2.1,14.4,-1.3,-0.4,/,/
CCN(c1ccccc1)S(=O)(=O)c1ccc(NC(=O)c2nc(S(C)(=O)=O)ncc2Cl)cc1,98.4*,99.3*,99.2*,1.7,-2.1,95.8*,51.2*
COc1ccc2oc(=O)cc(-c3cc4cccc(OC)c4o3)c2c1,3.0,-17.2,37.3,37.9,0.1,/,/
C=CCNS(=O)(=O)NC(=O)C1=C(N2CCCC2)COC1=O,4.7,/,-14.5,/,0.7,/,/
O=C(c1ccc2c(c1)OCCO2)C1CCN(C(=O)Nc2ccccc2F)CC1,1.9,/,-12.2,8.5,0.0,/,/
CCN(C[C@H]1N[C@@](CC)(C(=O)OC)[C@H]2C(=O)N(C)C(=O)[C@@H]12)C(=O)COC,/,/,12.5,/,/,/,/
Cc1cccc(NC(=O)C(C)OC(=O)c2ccccc2NS(=O)(=O)c2cc(C)c(C)c([N+](=O)[O-])c2)c1 (stereo not given),10.6,65.3,61.5*,16.2,0.4,16.0,/
CCOc1ccccc1CNS(=O)(=O)c1ccc(-c2cnc(C3CC3)o2)cc1,/,/,60.5*,74.3*,/,60.0*,83.6*
COc1ccc(-n2nc(C(=O)NCC(=O)Nc3cc(OC)c(OC)c(OC)c3)c3ccccc3c2=O)cc1,6.8,-33.3,51.5*,15.4,-0.3,33.3,/
COc1cc(-c2nc(-c3ccccc3)c(-c3cc([N+](=O)[O-])ccc3C)[nH]2)cc(OC)c1OC,3.1,38.4,68.7*,11.6,0.2,29.6,/
Cc1ccc(C(=O)N2CCN3C(=O)c4ccccc4C23c2ccc(Cl)cc2)cc1 (stereo not given),3.5,21.4,21.3,-68.6,0.4,/,/
COc1ccccc1-c1c(-c2ccc(OCC(=O)NN)cc2O)n[nH]c1C(F)(F)F,-7.0,26.7,-18.9,-2.2,-0.1,/,/
Cc1cccc2sc(NNC(=O)c3cc(-c4cccs4)nc4ccccc34)nc12,/,103.2*,81.9*,-49.8,-0.3,51.3*,61.0*
Cc1cccc(C)c1Nc1nc2ccccc2o1,-1.3,5.7,0.7,8.0,0.9,/,/
SMILES,Beta apoptosis,CSC inhib,Mdm2 MdmX PPI,aSyn 5UTR inh,Bfl-1 A1 inh,Mdm2-MdmX conf,Full FLuc ctr
CCCN(C(=O)CCl)C1=CCCCC1,-4.7,-10.6,84.9*,-44.0,-0.3,26.6,/
C/C(=N\NC(=O)COc1cccc(C)c1)c1ccc2ccccc2c1O,-2.2,-7.3,51.8*,/,0.9,61.4*,33.6
COc1ccc(-c2csc(NC(=S)NC(=O)c3cc4ccccc4o3)n2)cc1Br,-0.7,13.8,-3.5,-1.0,0.6,/,/
CCCCCCc1cc2cc(C(=O)NCc3ccccc3)c(=N)oc2cc1O,16.3,27.0,13.8,-14.0,-1.3,/,/
CN1CCN(c2ccc(S(=O)(=O)N3CCOCC3)cc2NC(=O)CSCc2ccccc2)CC1,0.7,-8.0,-12.5,/,2.4,/,/
COc1ccc2cc3c(N)nn(C(=O)Cc4c[nH]c5ccccc45)c3nc2c1,-27.9,50.7,93.2*,49.0,-1.0,98.1*,52.1*
COc1ccc(NC(=O)c2cccc3c2C(=O)c2ccc(-c4ccc(F)cc4OCc4ccccc4)cc2S3(=O)=O)cc1,-0.2,8.6,78.4*,/,3.3,30.9,/
Cc1ccc(CSc2nnc(SCC(=O)N/N=C/c3c[nH]c4ccccc34)s2)cc1,/,/,/,13.5,/,/,/
Cc1c(CN(C)C)c2c(n1Cc1ccccc1)C(=O)c1ccc(Br)cc1-2,11.0,12.9,77.1*,6.2,0.4,60.7*,29.6
C=CC[C@H](CC(=O)NCCO)C(=O)NC[C@@H](OC(=O)[C@@H](CC=C)Cc1ccc(F)cc1)c1ccccc1,5.3,/,25.6,/,-1.0,/,/
COC/C=C/C1=CC2=CC(=O)C(C)(OC(=O)c3cnc4ccccc4n3)C(=O)C2=CN1C1CCCC1 (stereo not given),-9.4,9.5,-15.1,-6.8,0.1,/,/
Cn1nnnc1Sc1ncnc2scc(-c3ccc4c(c3)OCO4)c12,-4.7,/,71.5*,/,-0.1,36.9,/
CCCCCCCC/C=C\CCCCCCCC(=O)NCCO,-2.4,-7.3,10.3,/,-0.2,/,/
O=[N+]([O-])c1ccc(-c2c(O)c3ccccc3c3nc4ccccc4nc23)cc1,27.3,41.8,65.2*,6.5,0.3,11.7,/
CCCCN(C(=O)c1ccncc1)c1c(N)n(CCC)c(=O)[nH]c1=O,-4.2,-5.2,7.3,/,0.0,/,/
CC(=O)Nc1cccc(-c2cnc(N)c(C(=O)c3cccnc3)n2)c1,-38.0,/,90.0*,/,-0.9,93.4*,54.5*
CCOc1ccc(N2CC(C(=O)NC3CCSC3=O)CC2=O)cc1 (stereo not given),-2.5,/,-6.1,12.4,0.7,/,/
COC(=O)c1cc(CN2CCN(c3ccccc3)CC2)ccc1O,-3.8,-3.9,-1.6,1.0,-1.1,/,/
COc1ccc(CCNC(=O)CN2C(=O)C(=O)N(C3CCCC3)C2=O)cc1OC,-2.6,4.3,-20.4,/,-1.2,/,/
CCc1ccc2nc(N=C(N)N)nc(C)c2c1,15.4,16.6,58.8*,47.5,-0.6,42.0*,81.8*
O=C(Nc1ccccc1C(=O)Nc1nnc(C(F)(F)F)s1)c1ccccc1Cl,111.9*,95.1*,95.4*,12.6,-0.8,94.5*,21.7
COC(=O)c1ccc(C2c3c(n[nH]c3C)C(=O)N2c2ccc(C)cc2)cc1 (stereo not given),-2.1,-9.4,74.0*,32.9,-0.2,47.4*,43.4*
CCN1/C(=C/C=C/c2oc3ccc(-c4ccccc4)cc3[n+]2CC)Oc2ccc(-c3ccccc3)cc21,110.8*,116.0*,96.7*,140.4*,-1.0,91.6*,1.4
